Measured values taken from PubChem BioAssay AID493078 (National Center for Advancing Translational Sciences (NCATS), 2011).
Some of the results follow. Entries that show only a call come without a potency. Results filed as inconclusive are left out. Activity calls are given as the source filed them. Calls come from the whole dose curve; as a rule, active = well fitted activation curve with a large enough effect; inconclusive = small, poorly fitted or top-dose-only effect; inactive = flat fitted curve, though single readings scatter. Where a SMILES comes first, the peptide text is derived from it. The star is where a group is joined. OPac = O=C(CO*)c1ccccc1; Bz = O=C(c1ccccc1)*

The molecules below were run against Thyrotropin-releasing hormone receptor (Homo sapiens) (UniProt P34981) (assay: qHTS for Small Molecule Agonists and Allosteric Enhancers of Human TRH Receptor: Confirmation Screen for Agonists). Settings: TRHR-expressing cells, agonist activation read-out; series mostly up to 46.1 µM.
Description: NIH Chemical Genomics Center [NCGC]
NIH Molecular Libraries Probe Centers Network [MLPCN]
Assay Submitter (PI): Marvin Gershengorn
This project aims to identify small drug-like molecules that activate (agonists) the thyrotropin releasing hormone (TRH) receptor (TRHR) or enhance its TRH-stimulated activity (allosteric enhancers). TRHR, a drug-accessible cell surface receptor expressed in specific brain regions, and its ligand TRH have been implicated in several central nervous system disorders, including depression and anxiety. Small molecule TRHR agonists or allosteric enhancers that are metabolically stable and able to cross the blood-brain barrier might serve as probes to elucidate the roles of brain TRH receptors in animal models, and might be valuable as lead compounds for the development of drugs to treat patients with central nervous system disorders.
Upon TRHR-Gq activation in TRHR cells, intracellular calcium is released from stores in the endoplasmic reticulum.
For the HTS assay freshly prepared cells are plated at a density of 2000/well in 3 ul of complete DMEM medium containing 10% serum in 1536-well plates and cultured over night at 37 C in a humidified incubator with 5% CO2. The next day, 2 ul of a no wash calcium dye (ABD Bioquest) was added to the cells and plates were incubated at room temperature for 1 hour. For the assay, assay plates were loaded into the FDSS kinetic plate reader. A 10 cycle (1 second/cycle) baseline measurement is taken and then the FDSS online 1536 pintool delivers 23 nl of compound library (as well as TRH controls) to the plate. The plate is measured for kinetically at 1 cycle/sec for 180 seconds and is considered to be the agonist portion of the assay (eg, compounds which activate a positive calcium response during this portion are flagged as potential agonists). Following the 180 second read, 1 ul of either an EC20 (positive modulation assay) is delivered by an onboard pipette head. Measurements are taken kinetically for an additional 180 seconds.
TRHR FDSS Screening Protocol
1. Reagent, 3 uL 2000 cells/well 1536 TC treated Black plate in media containing 10% FCS
2. Time, 18 hours, 33.5C 5% CO2 (cells grown at 37C)
3. Reagent, 2 uL ABD fluo-8 Ca dye
4. Time, 30 min-1.5hrs hours, Room temp (6 plates/batch)
5. Detector, EX 480/EM 530C, FDSS 10 cycles baseline (1sec/cycle)
6. Compound, 23 nL of stock solution from library
7. Detector, EX 480/EM 530C, FDSS 230 cycles (1sec/cycle) Agonist mode
8. Compound, 1 ul EC20 of TRH made up in HEPES HBSS, 10 nM final
9. Detector, EX 480/EM 530C, FDSS 100 cycles (1sec/cycle) Potentiator mode
Note: nearly all actives have a fitted effect of over 75% in size.
Potency is the fitted concentration of half-maximal effect.

Chain of Thyrotropin-releasing hormone receptor (Homo sapiens) (P34981 whole entry, looked up): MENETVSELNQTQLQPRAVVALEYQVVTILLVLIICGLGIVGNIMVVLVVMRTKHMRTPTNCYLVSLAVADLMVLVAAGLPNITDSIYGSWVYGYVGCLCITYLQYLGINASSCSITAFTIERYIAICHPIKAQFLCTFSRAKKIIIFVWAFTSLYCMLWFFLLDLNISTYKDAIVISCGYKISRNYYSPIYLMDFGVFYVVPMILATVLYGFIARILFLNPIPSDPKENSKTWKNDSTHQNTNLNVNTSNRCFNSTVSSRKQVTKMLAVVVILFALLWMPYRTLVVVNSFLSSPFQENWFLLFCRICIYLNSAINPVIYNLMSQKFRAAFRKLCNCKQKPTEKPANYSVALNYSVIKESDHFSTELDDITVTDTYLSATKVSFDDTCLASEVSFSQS

| Structure (SMILES) | Potency |
| --- | --- |
| Cc1nn(Cc2ccccc2)c(C)c1C(=O)N1CCN(CC(=O)Nc2ccccc2Cl)CC1 | inactive |
| C/C(=C\c1ccco1)CN1CCC(N2CCC(C(=O)N3CCOCC3)CC2)CC1 | inactive |
| Cc1ccc(Cl)c(OCC(=O)N2CCc3ccccc3C2)c1 | inactive |
| NS(=O)(=O)c1cccc(NC(=O)CSc2nc3ccccc3n2-c2ccccc2)c1 | inactive |
| N#Cc1ccc(Oc2cc(C(F)(F)F)nc(-c3ccccn3)n2)cc1 | inactive |
| COc1ccc(CCn2ccc(O)c(Cc3ccc(Cl)cc3Cl)c2=O)cc1OC | inactive |
| CCOc1cc(CN2CCCC(CO)(Cc3ccc(F)cc3F)C2)ccc1OC (stereo not given) | inactive |
| COc1ccc(Cl)cc1NC(=O)CN(C)Cc1ccc(OC)c(OC)c1 | inactive |
| c1cnc(N2CCN(c3ccc4ccccc4n3)CC2)nc1 | inactive |
| COc1cc(/C=C(\C#N)c2nc3ccccc3[nH]2)ccc1O | 20.6 µM (active) |
| CCc1nnc(NC(=O)[C@@H](NC(=O)c2cccc(C)c2)C(C)C)s1 | inactive |
| Cc1cc(C(=O)CCl)c(C)n1CC1COc2ccccc2O1 (stereo not given) | inactive |
| Cc1ccc(-c2cn(S(=O)(=O)c3cccc([N+](=O)[O-])c3)nc2N)cc1 | inactive |
| Cc1cc(S(=O)(=O)c2cc3ccc(O)c(C)c3oc2=O)ccc1F | 20.6 µM (active) |
| CC(=O)n1c(C=Nc2ccccc2)c(O)c2ccccc21 | 20.6 µM (active) |
| Cc1cccn2c(=O)c3cc(C(=O)NC4CCCCC4)sc3nc12 | inactive |
| COC(=O)c1cc(N2CCNCC2)nc2ccccc12 | inactive |
| COc1cc(C2C3=C(CCCC3=O)OC3=C2C(=O)CCC3)ccc1OCC(=O)Nc1ccccc1 | inactive |
| O=C1C(=O)N(CCCO)C(c2ccccc2)/C1=C(\O)c1ccc(Br)cc1 (stereo not given) | inactive |
| Cc1c(/C=N\NC(=O)c2cc3ccccc3o2)c2ccccc2n1C | inactive |

| Structure (SMILES) | Potency |
| --- | --- |
| CCc1ccccc1NC(=O)/C(=C/c1ccccc1)c1ccccc1 | inactive |
| Cc1csc(CN(C)C(=O)CC2C(=O)NCCN2CC(C)(C)C)n1 (stereo not given) | inactive |
| O=C(Nc1ccccc1)c1cccnc1Nc1ccccc1 | inactive |
| CC(=O)N1CCN(CC(=O)Nc2ccc(C)c(F)c2)CC1 | inactive |
| O=c1[nH]c2cccnc2n(CCNc2ncc(C(F)(F)F)cc2Cl)c1=O | inactive |
| O=C(CNC(=O)c1ccccc1)NCC(=O)OCC(=O)c1ccccc1 (Bz-Gly-Gly-OPac) | inactive |
| Cn1cccc1C1(C(F)(F)F)NCCNC1=O (stereo not given) | inactive |
| CC1(C)Cc2c(cnn2-c2cccc(F)c2)C(NC(=O)c2cc[n+]([O-])cc2)C1 (stereo not given) | inactive |
| CC(=O)c1cc(NC(=O)c2ccccc2)c(=O)oc1/C=C/N(C)C | 20.6 µM (active) |
| O=c1o[nH]c(-c2ccccc2)c1N=Nc1c(F)cccc1Cl | inactive |
| CC1=C(C)CC(C(=O)NC(C)CCc2ccccc2)C(C(=O)O)C1 (stereo not given) | inactive |
| COc1ccc(OCc2n[nH]c(=S)n2N)cc1 | inactive |
| O=C(/C=C/c1ccc(N2CCOCC2)cc1)c1ccccc1 | 20.6 µM (active) |
| CCOC(=O)C1=C(O)/C(=C/c2cc(C)n(-c3ccccc3)c2C)N=C1C | inactive |
| CC(C)c1nnc(NC(=O)CCC(=O)N2CCN(c3cccc(Cl)c3)CC2)s1 | inactive |
| NC(N)=Nc1nc(-c2ccccc2)c2cc(Cl)ccc2n1 | inactive |
| CSc1nnnn1-c1c(C)cc(C)cc1C | inactive |
| C/C(=N/OC(=O)c1ccc(Br)cc1)c1ccc(C)cc1 | inactive |
| O=C(CN1C(=O)c2cccc3cccc1c23)Nc1ccccc1 | inactive |
| CN(C(=O)CSc1nnc(Nc2ccccc2)s1)C1CCS(=O)(=O)C1 (stereo not given) | inactive |
